Data on eleven compounds can be found in PubChem BioAssay (NCI).

“And” between values parts separate entries of the source, which are not always exact repeats. Equal entries are not always repeated. About 79,000 compounds went through this panel and 15% of them were active in at least one assay; those are over-represented in the sample as a whole. The source made the active and inactive calls. No stated cut-off is given here; in the data, active means growth inhibition above about 70%; inactive means the rest.

Experiment [1] can be described thus: NCI Yeast Anticancer Drug Screen. Data for the mec2-1 strain (AID 157). The settings on record: S. cerevisiae mec2-1 strain, active compounds read high. A digest of the protocol:
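Using mec2-1 yeast: add compound, measure growth, express inhibition versus vehicle-treated cultures.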

Experiment [2] can be described thus: NCI Yeast Anticancer Drug Screen. Data for the sgs1 mgt1 strain (AID 161).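 Further: 0% = growth of cultures given vehicle only.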 Conditions: S. cerevisiae sgs1 mgt1 strain, active compounds read high. A digest of the protocol: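 This yeast growth screen uses a strain with defined DNA-repair lesions; compound-treated growth is compared with vehicle-treated growth.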
The nature of experiment [3]: NCI Yeast Anticancer Drug Screen. Data for the cln2 rad14 strain (AID 165).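 Further: 0% = growth equal to vehicle treated cultures.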 Conditions: S. cerevisiae cln2 rad14 strain, active compounds read high. A digest of the protocol:
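Yeast strain cln2 rad14, bearing defects in cell cycle control and DNA repair, serves as the test system; values reflect growth inhibition compared with vehicle.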

A short description of experiment [4]: NCI Yeast Anticancer Drug Screen. Data for the bub3 strain (AID 167). Conditions: S. cerevisiae bub3 mutant strain, active compounds read high. A digest of the protocol: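 Whole-cell yeast assay. The mutant strain was incubated with compounds, and growth inhibition was determined by comparison with vehicle-treated cells.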
Experiment [5] can be described thus: NCI Yeast Anticancer Drug Screen. Data for the mlh1 rad18 strain (AID 175). Conditions: S. cerevisiae mlh1 rad18 strain growth inhibition, active compounds read high. A digest of the protocol: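 Steps: expose repair-defective yeast to compound; measure growth; express inhibition against vehicle-treated controls.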
A short description of experiment [6]: NCI Yeast Anticancer Drug Screen. Data for the rad50 strain (AID 155).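 Further: 0% = growth of vehicle-only cultures of the same strain.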 Conditions: S. cerevisiae rad50 strain growth inhibition; at 50.0 µM; active compounds read high. A digest of the protocol: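 Growth of the mutant yeast was measured after compound exposure and referenced to vehicle-treated cultures.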
Setting [7] is: at 5.0 µM (retest, dose inferred, filed as 0.5).
Where [8] appears, read: at 50.0 µM (retest, dose inferred, filed as 5.0).

Consider `Cc1ccc2cccc(OC(=O)Nc3cccc(C(F)(F)F)c3)c2n1`, for which the growth inhibition in experiment [1] (setting [7]) was 39% (inactive); in experiment [1] (setting [8]), 98% (active); in experiment [1] (at 50.0 µM), 89.9% (active); in experiment [2] (setting [7]), 50% (inactive); in experiment [2] (setting [8]), 100% (active); in experiment [2] (at 50.0 µM) it was 91.1% (active). Also, the growth inhibition was 38% (inactive) in experiment [3] (setting [7]); 98% (active) in experiment [3] (setting [8]); 91% (active) in experiment [3] (at 50.0 µM); 42% (inactive) in experiment [4] (setting [7]); 98% (active) in experiment [4] (setting [8]); 90.9% (active) in experiment [4] (at 50.0 µM). Moreover, the growth inhibition in experiment [5] (setting [7]) was 50% (inactive); in experiment [5] (setting [8]), 98% (active); in experiment [5] (at 50.0 µM), 92.5% (active).
Take `C[n+]1cccc2ccccc21`: the growth inhibition was -17.1% (inactive) and -14% (inactive) in experiment [6]; -11.8% (inactive) and -2.1% (inactive) in experiment [1] (at 50.0 µM); -40.5% (inactive) and -8.3% (inactive) in experiment [2] (at 50.0 µM); 11.5% (inactive) and 6.7% (inactive) in experiment [4] (at 50.0 µM); -11.6% (inactive) and -4.15% (inactive) in experiment [5] (at 50.0 µM).
For the compound `OCCN1CCNCC1`, the growth inhibition in experiment [6] was 4.4% (inactive) and -9.55% (inactive); in experiment [1] (at 50.0 µM), -0.5% (inactive) and -14.3% (inactive); in experiment [2] (at 50.0 µM), 4.95% (inactive) and -17.8% (inactive); in experiment [3] (at 50.0 µM), 8.3% (inactive) and -15.8% (inactive); in experiment [4] (at 50.0 µM) it was -23.5% (inactive) and 13.4% (inactive); in experiment [5] (at 50.0 µM), 1.75% (inactive) and -19.2% (inactive).
For `CCOC(=O)C(=Cc1ccco1)C(=O)OCC`, the growth inhibition in experiment [6] is 38.5% (inactive) and 10.2% (inactive); in experiment [1] (at 50.0 µM) it was 37.1% (inactive) and -24.6% (inactive); in experiment [2] (at 50.0 µM), 7.75% (inactive) and -0.5% (inactive); in experiment [3] (at 50.0 µM), 23.8% (inactive) and 8.8% (inactive); in experiment [4] (at 50.0 µM), -4.65% (inactive) and -9.25% (inactive); in experiment [5] (at 50.0 µM), 19.8% (inactive) and -19.1% (inactive).
For `Nc1ccc(C(=O)NCC(=O)O)cc1`, the growth inhibition in experiment [6] was 13.4% (inactive) and 10.3% (inactive); in experiment [1] (at 50.0 µM) it was 3.65% (inactive) and -4.8% (inactive); in experiment [2] (at 50.0 µM), 3.25% (inactive) and 5.05% (inactive); in experiment [3] (at 50.0 µM), -41.3% (inactive) and 15.2% (inactive); in experiment [4] (at 50.0 µM), 6.75% (inactive) and -3.5% (inactive); in experiment [5] (at 50.0 µM), 0.4% (inactive) and 16.7% (inactive).
Take `CCOC(=O)NC(/C=C/c1ccccc1)NC(=O)OCC`: the growth inhibition in experiment [1] (setting [7]) was -1% (inactive); in experiment [1] (setting [8]), -31% (inactive); in experiment [1] (at 50.0 µM), 29.6% (inactive); in experiment [2] (setting [7]), -4% (inactive); in experiment [2] (setting [8]), -29% (inactive); in experiment [2] (at 50.0 µM) it was 30.1% (inactive). Besides, the growth inhibition is 5% (inactive) in experiment [3] (setting [7]); -33% (inactive) in experiment [3] (setting [8]); 29.9% (inactive) in experiment [3] (at 50.0 µM); 2% (inactive) in experiment [4] (setting [7]); -20% (inactive) in experiment [4] (setting [8]); 11.8% (inactive) in experiment [4] (at 50.0 µM). For the same compound, the growth inhibition is 1% (inactive) in experiment [5] (setting [7]), -26% (inactive) in experiment [5] (setting [8]) and 83.6% (active) in experiment [5] (at 50.0 µM).
Take `CC(N)(CCO)C(=O)O` (stereo not given): the growth inhibition was 1.25% (inactive) and -1.8% (inactive) in experiment [6]; 11.9% (inactive) and -3% (inactive) in experiment [1] (at 50.0 µM); -5.95% (inactive) and -19.4% (inactive) in experiment [2] (at 50.0 µM); 1.4% (inactive) and -18% (inactive) in experiment [3] (at 50.0 µM); -5.5% (inactive) and 8.75% (inactive) in experiment [4] (at 50.0 µM); 3.95% (inactive) and 7.2% (inactive) in experiment [5] (at 50.0 µM).
For `COc1cc(/C=C/c2ccnc3ccccc23)cc(OC)c1OC`, the growth inhibition in experiment [1] (setting [7]) is 34% (inactive); in experiment [1] (setting [8]) it was 68% (inactive); in experiment [1] (at 50.0 µM), 79.3% (active); in experiment [2] (setting [7]) it was 14% (inactive); in experiment [2] (setting [8]) it was 93% (active); in experiment [2] (at 50.0 µM) it was 88.2% (active). Further, the growth inhibition in experiment [3] (setting [7]) was 25% (inactive); in experiment [3] (setting [8]), 45% (inactive); in experiment [3] (at 50.0 µM), 65.3% (inactive); in experiment [4] (setting [7]) it was 43% (inactive); in experiment [4] (setting [8]), 92% (active); in experiment [4] (at 50.0 µM) it was 72.6% (active). The growth inhibition in experiment [5] (setting [7]) is 45% (inactive); in experiment [5] (setting [8]) it was 81% (active); in experiment [5] (at 50.0 µM), 22.2% (inactive).
As to `NC(=O)c1nnn(Cc2ccccc2)c1N`, the growth inhibition was 5.55% (inactive) and 31.2% (inactive) in experiment [6]; 5.6% (inactive) and -1.5% (inactive) in experiment [1] (at 50.0 µM); -3.05% (inactive) and -4.65% (inactive) in experiment [2] (at 50.0 µM); 6.9% (inactive) and -5.2% (inactive) in experiment [4] (at 50.0 µM); 9.6% (inactive) and 3.3% (inactive) in experiment [5] (at 50.0 µM).
`Cc1ccc(S/C=C/C(=O)O)cc1`: the growth inhibition was -3% (inactive) and 19.8% (inactive) in experiment [6]; 18.5% (inactive) and -0.1% (inactive) in experiment [1] (at 50.0 µM); 16.1% (inactive) and 20.4% (inactive) in experiment [2] (at 50.0 µM); 7.7% (inactive) and 19.2% (inactive) in experiment [3] (at 50.0 µM); -0.1% (inactive) and -6.05% (inactive) in experiment [4] (at 50.0 µM); 20.6% (inactive) and 5.45% (inactive) in experiment [5] (at 50.0 µM).
Turning to `COC1OC2COC(C)(C)OC2C1NS(=O)(=O)Cc1ccccc1` (stereo not given), the growth inhibition in experiment [1] (at 50.0 µM) was -6.85% (inactive) and -9.65% (inactive); in experiment [2] (at 50.0 µM), -2.1% (inactive) and -4.05% (inactive); in experiment [3] (at 50.0 µM) it was -32.6% (inactive) and -34.1% (inactive); in experiment [4] (at 50.0 µM), -3.45% (inactive) and -11.8% (inactive); in experiment [5] (at 50.0 µM) it was -14.1% (inactive) and -6.35% (inactive).
